From the supplement of paper PMC9925115
Structures can show the parent of a compound that is named as a salt. ± gives the uncertainty stated by the source.

tested on: FLX1; test: cell viability z-score within plate (CellTiter-Glo), mean of 3 biological replicates; higher = higher viability relative to plate (less growth inhibition); conditions: 2 µM; time (hr): 120
Description: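 FLX1 fibrolamellar carcinoma cells (DNAJB1-PRKACA fusion), 600 cells/well in 384-well plates, treated with a Selleck kinase inhibitor library (L1200) at 2 uM for 5 days (120 hr); viability by CellTiter-Glo. A z-score was computed within each plate and averaged over three biological replicates.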

Row | Compound | cell viability z-score within plate
1 | Oc1c2ccccc2c2c3c(cccc13)N=N2 | 0.48 ± 0.65
2 | CC(C)(C)c1cnc(CSc2cnc(NC(=O)C3CCNCC3)s2)o1 | -1.06 ± 1.3
3 | COc1ccc(CNC(=O)Nc2ncc([N+](=O)[O-])s2)cc1 | 0.771 ± 0.6
4 | COc1cc2ncnc(Nc3ccc(F)c(Cl)c3)c2cc1OCCCN1CCOCC1 [Gefitinib (ZD1839)] | -1.17 ± 1.2
5 | N#C/C(=C\c1ccc(O)c(O)c1)C(=O)NCc1ccccc1 [AG-490 (Tyrphostin B42)] | -0.668 ± 1.4
6 | CCn1c(N)c(C(=O)NC)c(=O)c2ccc(C#CC(C)(O)COC)nc21 (stereo not given) | -1.49 ± 1.7
7 | CS(=O)(=O)c1cccc(CNc2nc(Nc3ccc4c(c3)CCC(=O)N4)ncc2C(F)(F)F)c1 | -2.81 ± 1.3
8 | CCN1CCN(Cc2ccc(Nc3ncc(F)c(-c4cc(F)c5nc(C)n(C(C)C)c5c4)n3)nc2)CC1 | 0.939 ± 0.8
9 | C=CC(=O)Nc1cccc(Oc2nc(Nc3ccc(N4CCN(C)CC4)cc3)ncc2Cl)c1 | -0.0359 ± 0.21
10 | NC(=O)Nc1sc(-c2ccc(F)cc2)cc1C(N)=O | -0.156 ± 0.51
11 | CNC(=O)c1cc(Oc2ccc(NC(=O)Nc3ccc(Cl)c(C(F)(F)F)c3)cc2)ccn1 [Sorafenib Tosylate] | -0.335 ± 0.66
12 | COc1cccc2cc(-c3nc([C@H]4CC[C@H](C(=O)O)CC4)n4ncnc(N)c34)[nH]c12 | 0.362 ± 0.51
13 | Cc1cc(Nc2cc(CN3CCOCC3)c3nc(C)c(Cc4ccc(Cl)cc4F)n3n2)n[nH]1 | 0.049 ± 0.54
14 | O=C(O)c1ccc(Nc2ncc3c(n2)-c2ccc(Cl)cc2C(c2c(F)cccc2F)=NC3)cc1 | 1.2 ± 0.42
15 | OCCn1cc(-c2ccc3c(c2)CC/C3=N\O)c(-c2ccncc2)n1 | 0.788 ± 0.054
